Source: article PMC12136788
Substitutions are numbered along the chain they refer to. In all, about 5,800 sequences were measured (“enrichment r”: median about 0.68, highest 2% from about 11 on). The full list was thinned out, with the highest values kept by preference.

T1: UNK ZnF1-6 (called full-length) (human, UniProt Q9C0B0 30-357)
T1 sequence: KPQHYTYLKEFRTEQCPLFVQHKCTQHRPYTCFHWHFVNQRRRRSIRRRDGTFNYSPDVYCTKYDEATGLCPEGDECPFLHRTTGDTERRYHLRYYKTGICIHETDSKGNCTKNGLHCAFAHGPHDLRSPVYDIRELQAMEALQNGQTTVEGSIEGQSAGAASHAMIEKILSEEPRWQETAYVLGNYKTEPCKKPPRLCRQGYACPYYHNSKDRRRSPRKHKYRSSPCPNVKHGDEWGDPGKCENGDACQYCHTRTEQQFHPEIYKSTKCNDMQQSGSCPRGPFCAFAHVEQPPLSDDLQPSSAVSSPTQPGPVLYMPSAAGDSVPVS

B1: ENSG00000124766:be:win_3501|3pUTR|ENSG00000124766|bound_else_gene|NA|bound_elsewhere_windowed (ssRNA)
RNA: GGGAGUUCUACAGUCCGACGAUCAACUUGUAAACCACAUCUUUUUUGCACUUUUUUUAUAAGCAAAAACGUGCCGUUUAAACCACUGGAUCUAUCUAAAUGCCGAUUUGAGUUCGCGACACUAUGUACUGCGUUUUUCAUUCUCAACAGAGGAUUGAGCAUCA
B2: chr10:60791946:60792061:+|CDS|ENSG00000170312|unk|FALSE|unique (ssRNA)
RNA: GGGAGUUCUACAGUCCGACGAUCGUCAGCUCGUUACUCAACUCCAGUUGACAUUUGGAGUAUAGGCACCAUAUUUGCUGAACUAGCAACUAAGAAACCACUUUUCCAUGGGGAUUCAGAAAUUGAUCAACUCUUCAGGAUUUUCAACAGAGGAUUGAGCAUCA
B3: chr19:13098382:13098626:+|3pUTR|ENSG00000008441|msi1|FALSE|unique (ssRNA)
RNA: GGGAGUUCUACAGUCCGACGAUCACGCAGUAUAUACGAGUAUCUCUAUAUAUAGUACUAAUGGAUUUGGUGUGCUUCCCCCUUAGCGUCCCCCUCCCUCUGCUCCUCCUCCUUCAGCCUGGUCUCCCCCUCUUCUCUGCCCUCCAACAGAGGAUUGAGCAUCA
B4: ENSG00000006432:stop:overlap|stop_codon|ENSG00000006432|stop_codon|NA|stop_codon (ssRNA)
RNA: GGGAGUUCUACAGUCCGACGAUCGAGCGGAACUGAACACACACAGGCCUGCCCCUUAUGAGAUCCAGCAGGAGUUCUGGUCUUAGCACGAAAAGGAUUGGGGCGGGCAAGGGGGACAGCCAGCGGAGAUGAGGGGAGCUGGCGCAACAGAGGAUUGAGCAUCA
B5: chr6:149410404:149410522:+|3pUTR|ENSG00000055208|unk|FALSE|bound_elsewhere (ssRNA)
RNA: GGGAGUUCUACAGUCCGACGAUCUUAUAUUUCUAUAUGUAUAGUGUAAUAGCCUUUUGUUAACUAAUUUUCUUUUUUCCUUUUAGUAAUUAAGCACGAUCAUGUCCCUUUUUAAGCCUUACCUGAGAGGAACAAUGCCUUAAACAACAGAGGAUUGAGCAUCA
B6: chr3:112140897:112141281:-|three_prime_utr|ENSG00000172139|control|control|control (ssRNA)
RNA: GGGAGUUCUACAGUCCGACGAUCACUUUUUGCAAAAUUUCCUUGAUUUAAAAUAUUUGUUAUUUUAAAUAUACAAAACAUUUUAGAAAAUCUUAGAGUAAAUUUUAGUCUUAAAGCCAGAAAAUAAGUUUAUAGCCAUCUAGACAACAGAGGAUUGAGCAUCA
B7: chr2:15946816:15946917:+|3pUTR|ENSG00000134323|unk|FALSE|unique (ssRNA)
RNA: GGGAGUUCUACAGUCCGACGAUCUAUAUGCCUUUUUCCUAGCCUGUUUCUUCCUGUUAAUGUAUUUGUUCAUGUUUGGUGCAUAGAACUGGGUAAAUGCAAAGUUCUGUGUUUAAUUUCUUCAAAAUGUAUAUAUUUAGUGCUCAACAGAGGAUUGAGCAUCA
B8: chr6:132743869:132744491:-|three_prime_utr|ENSG00000112303|control|control|control (ssRNA)
RNA: GGGAGUUCUACAGUCCGACGAUCAUGUGGGACCAGCAAUUCAGCAAUAACUUACCUGCUAAUAUUCAUAUUAUUAAUGAUCAUAGCUUUGCAAAAUAUUGUAAUGUUAUAGGGCGUCUCUUUAUCACUCAGCUUCUGCAUCAUCAACAGAGGAUUGAGCAUCA
B9: chr6:149410404:149410522:+|3pUTR|ENSG00000055208|unk|total|mutant (ssRNA)
RNA: B5 RNA with U41C, A42C, U49C, A50C, U83C, A84C
B10: chr16:1487315:1487970:-|CDS|ENSG00000251692|control|control|control (ssRNA)
RNA: GGGAGUUCUACAGUCCGACGAUCGGGGGAGCUGGCGCAGCUCAAGGCCUGGGUGAGGAAGCUGCAGCGCCGAGGCCGGAAAGUAGACACGCGGCUGCGGGCCUUGGACCUCACCCUGGGCGAGAGGAGCCAGCAGCGGGCCCGCAACAGAGGAUUGAGCAUCA
B11: chr10:52765379:52768136:-|three_prime_utr|ENSG00000165471|control|control|control (ssRNA)
RNA: GGGAGUUCUACAGUCCGACGAUCUUGUUCCUUUUGUGGGCAAUCACUAAAAAUGAUCACUAACAGCACCAACAAAGCAAUAAUAGUAGUAGUAGUAGUUAGCAGCAGCAGUAGUAGUCAUGCUAAUUAUAUAAUAUUUUUAAUCAACAGAGGAUUGAGCAUCA
B12: chr17:142788:147440:-|three_prime_utr|ENSG00000272636|control|control|control (ssRNA)
RNA: GGGAGUUCUACAGUCCGACGAUCGAGACCUCAGCACCUGCCCAGGGGAAGGGGACACGCCCAUCUGGGAGCAAAGACCCUUCUAGAGGCCAGCCCCGGCUGAGAGGACAGGAGUGUGGGGGCGCCUUGGCGGACAGUGGGAACCAACAGAGGAUUGAGCAUCA
B13: chr5:172042892:172042993:-|3pUTR|ENSG00000072786|msi1|FALSE|unique (ssRNA)
RNA: GGGAGUUCUACAGUCCGACGAUCGAUUCUCCCGCUUCAACCUUGAGUAGCUGGGACGACAGAUACAUGCUACUGCACCCAGCUAGGUUAAGGUUCUGUAUACUCUGUCUUUCUAAAGCAAUUCCCUGGAAAUUUUCUCAACAUCAACAGAGGAUUGAGCAUCA
B14: chr12:85264020:85264122:+|3pUTR|ENSG00000133640|unk|FALSE|unique (ssRNA)
RNA: GGGAGUUCUACAGUCCGACGAUCCAUAGUAUUUCAGUUACUUUCCACAGCUGUGUUGCUCAAUAAUAGCAUCCAGUGAACUUUAGUAUUUUUUUGUUUUUCCUGUAUUUUAUUAAAAUAUUUCAUCUAGAGAUAACUGAAGUGCAACAGAGGAUUGAGCAUCA
B15: chr1:32196422:32196614:+|3pUTR|ENSG00000084652|msi1|FALSE|unique (ssRNA)
RNA: GGGAGUUCUACAGUCCGACGAUCACAGUUGUUUCUGUGUCCUGUUCUACCCCCACUCCAGUACAUAACUACUAUGUACUGUGUAGAGCCAUUCUAUAUGCUGAAUGUUCUGCUGUUGCAAACUUGCCAGGGUAUUAGCCAGUGCAACAGAGGAUUGAGCAUCA
B16: chr17:67075675:67075776:-|3pUTR|ENSG00000198265|unk|FALSE|unique (ssRNA)
RNA: GGGAGUUCUACAGUCCGACGAUCAUUCCUUAUUUCCAUAGCCAGUCAAGGAUUCUAACGCUGCUUCCAUCUGAUACUCUUCUUAGAUUCUGCAUCAAAUGCUUAUUUUGACUUACAACAAGCUUACUCUUCCUCAGCAUUACACAACAGAGGAUUGAGCAUCA
B17: chr19:33301014:33301115:-|3pUTR|ENSG00000245848|unk|FALSE|unique (ssRNA)
RNA: GGGAGUUCUACAGUCCGACGAUCUCCCUGCGAGGAGGGGAGAAUUCUUGGGGCUGAGCUGGGAGCCCGGCAACUCUAGUAUUUAGGAUAACCUUGUGCCUUGGAAAUGCAAACUCACCGCUCCAAUGCCUACUGAGUAGGGGGCAACAGAGGAUUGAGCAUCA
B18: chr15:78283234:78283431:-|three_prime_utr|ENSG00000140395|control|control|control (ssRNA)
RNA: GGGAGUUCUACAGUCCGACGAUCUCUCCAGGCUUAUGCUGCAAAGAGAAUGUACGGAUUGAUCAUGACAUUCCUUACCUUCUUAGGCUUGUUUAAAAGAAAUAUAGCAUUUAUUGUAGCAAAGACUUAAAUUUUGUAGAUACACAACAGAGGAUUGAGCAUCA
B19: chr6:53267885:53267986:-|3pUTR|ENSG00000012660|msi1_unk|FALSE|overlapping (ssRNA)
RNA: GGGAGUUCUACAGUCCGACGAUCUUUAAUGUAAAUCUAAUAGUACUUGUAAUUUCUUUCUGCUUAGAAUCUAAAGAUGUGUUUAGAACCUCUUGUUUAAAAAUAAUAGACUGCUUAUCAUAAAAUCACAUCUCACACAUUUGACAACAGAGGAUUGAGCAUCA
B20: chr4:138171397:138171528:-|3pUTR|ENSG00000151012|msi1|FALSE|unique (ssRNA)
RNA: GGGAGUUCUACAGUCCGACGAUCAUUAUGGCAAAGAGGAGAGAAAGAAAUUUAUUUUACAUUGACAUUGCAUUGCUUCCCCUUAGAUACCAAUUUAGAUAACAAACACUCAUGCUUUAAUGGAUUAUACCCAGAGCACUUUGACAACAGAGGAUUGAGCAUCA
B21: chr4:138171397:138171528:-|3pUTR|ENSG00000151012|msi1|total|mutant (ssRNA)
RNA: B20 RNA with U83C, A84C, U95C, A96C
B22: chr3:62294137:62294238:+|3pUTR|ENSG00000144724|msi1|FALSE|unique (ssRNA)
RNA: GGGAGUUCUACAGUCCGACGAUCUGAGACCCUUUAGUUAUUCUCCAUUAAUGCUUCUUAGUUUGUAAUACCAUACCUCACAGUAGGUAGAAGAAUGAAAACUUCUGCAGGUGUGUAAUUUUGAAACUAGUCCUCUAAAAAUUCCAACAGAGGAUUGAGCAUCA
B23: chr8:41543231:41543332:+|3pUTR|ENSG00000147536|msi1|total|mutant (ssRNA)
RNA: GGGAGUUCUACAGUCCGACGAUCAAACCAUUAUUAAAUUUCCAUUCUGCAGCAGAAGGCACCUCUGGACGGCUCCCGGCUUGCCGUUUAAUGAAGUAUGUGCUCCCUGCUGUUAACCCGCAGCCCUCCCCAACUCUCCAGCAGCAACAGAGGAUUGAGCAUCA
B24: chr3:97755980:97756081:+|3pUTR|ENSG00000080224|unk|FALSE|unique (ssRNA)
RNA: GGGAGUUCUACAGUCCGACGAUCUAAUUAAAAAUCUCUUUCCUACCUUUAGUAAUUUGUAGGAUGAACUGUAUGCAUUUAGAUAGAAAUUGCUUUUGUUAAAUUUACAUUUAAACACAUCUUCAUUCACUUAGAGAAGCCAUACAACAGAGGAUUGAGCAUCA
B25: ENSG00000070961:be:win_5101|3pUTR|ENSG00000070961|bound_else_gene|NA|bound_elsewhere_windowed (ssRNA)
RNA: GGGAGUUCUACAGUCCGACGAUCAUGACCACCAUUGUCUUUGAUACAUUUAUUUUAAUUCUUAAGUGGCCAAAUAACAGAUUAGGUAAAAUGAGAUUACAUGAAAAGGUUCUAAAAUGAUAUAUUUAGAUGCAAUAAUUAACCCAACAGAGGAUUGAGCAUCA
B26: ENSG00000176244:stop:overlap|stop_codon|ENSG00000176244|stop_codon|NA|stop_codon (ssRNA)
RNA: GGGAGUUCUACAGUCCGACGAUCAAGAUGCGACGAGUGCCUAUAUUUCUAAAGCAAAGGAGCUGAUAGAAAAAUACGGAAUUUAGAAUACAGCAUAUGAGGAAUUUUUCCUUUUGAAGACUUCCAAAUGCUAUCAUGACCUAACAACAGAGGAUUGAGCAUCA
B27: chr3:31636526:31636632:+|3pUTR|ENSG00000163527|unk|FALSE|unique (ssRNA)
RNA: GGGAGUUCUACAGUCCGACGAUCCAAAAUGUGAUGAGAGCUUCUUGAACCGGUAAACUAGUACAGGUCUGAGAAAGACAUAUUAGAAGAAUCAUUAUACUUCCUUGAAUUAUAUUUAUUUUCAUGUUUCUCUAAUGCAAAGAACAACAGAGGAUUGAGCAUCA
B28: chr8:41543231:41543332:+|3pUTR|ENSG00000147536|msi1|FALSE|unique (ssRNA)
RNA: B23 RNA with C83U, C84A

Each binder was assayed against T1, UNK ZnF1-6 (called full-length) (assay: nsRBNS (natural sequence RNA bind-n-seq); RBNS binding buffer (assumed for nsRBNS): 25 mM Tris pH 7.5, 150 mM KCl, 3 mM MgCl2, 0.01% Triton X-100, 500 ug/ml BSA, 20 U/ml SUPERase-In, 4 C; UNK is unkempt and MSI1 is Musashi-1; names of the RNAs are library labels; protein concentration not given here; high values mean tight binding).

| Binder | binding signal [enrichment R] |
| --- | --- |
| B1 | 0.497 |
| B2 | 0.452 |
| B3 | 1.99 |
| B4 | 11.7 |
| B5 | 66 |
| B6 | 2.83 |
| B7 | 1.93 |
| B8 | 0.744 |
| B9 | 4.24 |
| B10 | 0.727 |
| B11 | 16.5 |
| B12 | 0.805 |
| B13 | 0.494 |
| B14 | 10 |
| B15 | 0.631 |
| B16 | 1.05 |
| B17 | 4.16 |
| B18 | 13.8 |
| B19 | 10.2 |
| B20 | 73.9 |
| B21 | 0.489 |
| B22 | 16.2 |
| B23 | 1.48 |
| B24 | 10.1 |
| B25 | 3.73 |
| B26 | 0.808 |
| B27 | 1.21 |
| B28 | 11.4 |
